Results: PubChem BioAssay (EPA / NIEHS)
“And” between values parts separate entries of the source, which are not always exact repeats. Equal entries are not always repeated. Records with an inconclusive call do not appear. Some compounds were tested as several samples or in several runs, with calls that do not always agree. The source made the active and inactive calls. How the source made its calls, unless noted: active means hit-call score of the fitted dose curve at least 0.9, where 1 is the maximum; inconclusive means response in the unintended direction; inactive means score below 0.9.

Columns and labels:
[1] = read-out: Transforming Growth Factor (TGFB1), TGFB1 (gene 7040); assay: LTEA_HepaRG_TGFB1: Life Technologies and Expression Analysis (LTEA) Assay for Transforming Growth Factor (TGFB1) Transporter using HepaRG (AID 2283533; active means hit-call score of the fitted dose curve at least 0.9, where 1 is the maximum; inactive means score below 0.9); settings: mRNA level, 48 h; actives raise or lower the signal
Outline: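 TGFB1 transcript measured by qRT-PCR with normalisation to three housekeeping genes (ACTB, GAPDH, POLR2A); human HepaRG line treated in duplicate for 48 hr with an 8-point series topping at 100 uM, 0.5% DMSO vehicle, bidirectionally fitted.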

TIMP1, TIMP1 (gene 7076) = assay: LTEA_HepaRG_TIMP1: Life Technologies and Expression Analysis (LTEA) Assay for TIMP1 using HepaRG (AID 2283534; active means hit-call score of the fitted dose curve at least 0.9, where 1 is the maximum; inactive means score below 0.9); settings: mRNA level, 48 h; actives raise or lower the signal
Outline: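 Bidirectional change in TIMP1 transcript versus 0.5% DMSO, measured by TaqMan qRT-PCR with three housekeeping genes for normalization. HepaRG human liver cells dosed 48 h in duplicate, top concentration 100 uM with half-log dilutions.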

[2] = read-out: Tumor necrosis factor receptor 1 (TNFRSF1A), TNFRSF1A (gene 7132); assay: LTEA_HepaRG_TNFRSF1A: Life Technologies and Expression Analysis (LTEA) Assay for Tumor necrosis factor receptor 1 (TNFRSF1A) using HepaRG (AID 2283535; active means hit-call score of the fitted dose curve at least 0.9, where 1 is the maximum; inactive means score below 0.9); settings: mRNA level, 48 h; actives raise or lower the signal
Outline: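 mRNA measured by qRT-PCR (TaqMan, Fluidigm arrays) against ACTB/GAPDH/POLR2A housekeepers after 48 h chemical exposure of HepaRG cells. Top concentration 100 uM, half-log 8-point series, duplicates; vehicle 0.5% DMSO, both fit directions.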

[3] = read-out: Thyroid Hormone Responsive (THRSP), THRSP (gene 7069); assay: LTEA_HepaRG_THRSP: Life Technologies and Expression Analysis (LTEA) Assay for Thyroid Hormone Responsive (THRSP) using HepaRG (AID 2283536; active means hit-call score of the fitted dose curve at least 0.9, where 1 is the maximum; inactive means score below 0.9); settings: mRNA level, 48 h; actives raise or lower the signal
Outline: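 Differentiated HepaRG cells treated 48 h in serum-free induction medium with 8 half-log concentrations up to 100 uM (0.5% DMSO), duplicates. THRSP mRNA by TaqMan qRT-PCR normalised to ACTB, GAPDH, POLR2A; bidirectional fit versus DMSO.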

[4] = read-out: Cellular tumor antigen p53 (Homo sapiens) (UniProt P04637); assay: LTEA_HepaRG_TP53: Life Technologies and Expression Analysis (LTEA) Assay for Tumor Protein P53 (TP53) using HepaRG (AID 2283537; active means hit-call score of the fitted dose curve at least 0.9, where 1 is the maximum; inactive means score below 0.9); settings: mRNA level, 48 h; actives raise or lower the signal
Outline: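 Differentiated HepaRG cells in serum-free induction medium exposed 48 h in duplicate to 8 half-log concentrations, top 100 uM, 0.5% DMSO. TP53 mRNA by TaqMan qRT-PCR (Fluidigm), normalized to ACTB, GAPDH, POLR2A; fitted bidirectionally versus DMSO.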

[5] = read-out: UDP glucuronosyltransferase (UGT1A6), UGT1A6 (gene 54578); assay: LTEA_HepaRG_UGT1A6: Life Technologies and Expression Analysis (LTEA) Assay for UDP glucuronosyltransferase (UGT1A6) using HepaRG (AID 2283539; active means hit-call score of the fitted dose curve at least 0.9, where 1 is the maximum; inactive means score below 0.9); settings: mRNA level, 48 h; actives raise or lower the signal
Outline: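 Expression was quantified by TaqMan qRT-PCR on Fluidigm arrays with ACTB/GAPDH/POLR2A normalization and bidirectional fitting against 0.5% DMSO. HepaRG cells (~100,000/well) were treated in duplicate for 48 h at eight half-log concentrations up to 100 uM in serum-free induction medium.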

[6] = read-out: X-box binding protein 1 (XBP1), XBP1 (gene 7494); assay: LTEA_HepaRG_XBP1: Life Technologies and Expression Analysis (LTEA) Assay for X-box binding protein 1 (XBP1) using HepaRG (AID 2283540; active means hit-call score of the fitted dose curve at least 0.9, where 1 is the maximum; inactive means score below 0.9); settings: mRNA level, 48 h; actives raise or lower the signal
Outline: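 XBP1 transcript by qRT-PCR (housekeeping-normalized: ACTB, GAPDH, POLR2A) after 48 h chemical treatment of HepaRG cells, 8-point half-log series topping at 100 uM, vehicle 0.5% DMSO. Gain and loss of signal fitted relative to DMSO.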

[7] = LTEA_HepaRG_LDH_cytotoxicity: Cytotoxicity Assessment in the Life Technologies and Expression Analysis (LTEA) Assay (AID 2283563);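 on AC50: LDH activity released into spent culture medium as a marker of cell death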
Outline: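 LDH release into culture medium read after 48 h chemical treatment of HepaRG cells. Duplicate wells, eight-point half-log series topping at 100 uM, 0.5% DMSO vehicle and baseline.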

[8] = TOX21_p53_BLA_p2_viability: Viability Assessment in the Tox21 HCT-116 p53 Agonism Beta-lactamase Assay, Phase 2 (AID 2283591);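 further: compound exposure lasted 16 h at 37 °C; actives lower the ATP signal meaning cytotoxicity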
Outline: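 HCT116 p53-bla cells, 4000/well, dosed after 5 h plating (217-fold dilution of DMSO stocks) and incubated 16 h at 37C. Viability taken as cellular ATP by CellTiter-Glo luminescence after 30 min RT; signal loss marks cytotoxicity.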

[9] = molecular target: Cellular tumor antigen p53 (Homo sapiens) (UniProt P04637); assay: TOX21_p53_BLA_p2_ratio: Tox21 HCT-116 p53 Agonism Beta-lactamase Assay, Ratio, Phase 2 (AID 2283592)
Sequence of Cellular tumor antigen p53 (Homo sapiens) (P04637 whole entry, looked up): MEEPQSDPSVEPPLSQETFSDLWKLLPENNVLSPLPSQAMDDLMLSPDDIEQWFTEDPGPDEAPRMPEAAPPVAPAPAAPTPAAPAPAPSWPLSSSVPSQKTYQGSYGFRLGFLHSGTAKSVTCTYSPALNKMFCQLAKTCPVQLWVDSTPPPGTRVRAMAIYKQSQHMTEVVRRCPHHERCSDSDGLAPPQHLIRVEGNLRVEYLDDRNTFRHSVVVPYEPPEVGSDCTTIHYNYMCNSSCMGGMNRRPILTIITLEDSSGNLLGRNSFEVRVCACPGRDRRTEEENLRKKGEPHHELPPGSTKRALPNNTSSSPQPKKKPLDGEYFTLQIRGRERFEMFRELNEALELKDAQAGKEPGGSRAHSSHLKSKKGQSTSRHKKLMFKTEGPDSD
Outline: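 Gain-of-signal p53 agonism was scored from the beta-lactamase FRET ratio (460/530 nm, 405 nm excitation) in HCT116 cells treated 16 h at 37C, 5% CO2, with DMSO serving as negative control and baseline.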

[10] = TOX21_p53_BLA_p3_viability: Viability Assessment in the Tox21 HCT-116 p53 Agonism Beta-lactamase Assay, Phase 3 (AID 2283593);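 further: cells exposed to compound for 16 h before reading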
Outline: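 HCT116 cells, 4000/well, dosed 5 h after plating by pin transfer (217-fold dilution from DMSO stock) and incubated 16 h at 37C, 5% CO2. Viability read as ATP luminescence with CellTiter-Glo after 30 min at room temperature.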

[11] = molecular target: Cellular tumor antigen p53 (Homo sapiens) (UniProt P04637); assay: TOX21_p53_BLA_p3_ratio: Tox21 HCT-116 p53 Agonism Beta-lactamase Assay, Ratio, Phase 3 (AID 2283596)
Outline: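 HCT116 p53-bla cells (4000/well) given compound in DMSO (217-fold dilution) after 5 h, incubated 16 h at 37C. CCF4-AM substrate 2 h at room temperature; 460/530 nm emission ratio, gain fitted against DMSO.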

[12] = TOX21_p53_BLA_p4_viability: Viability Assessment in the Tox21 HCT-116 p53 Agonism Beta-lactamase Assay, Phase 4 (AID 2283597);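 further: hits lower the luminescence signal meaning cytotoxicity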
Outline: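 Following a 16 h exposure at 37C, the treated HCT116 wells were first read for the FRET ratio. They were then lysed with CellTiter-Glo, and ATP luminescence was recorded after 30 min at room temperature.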

[13] = molecular target: Cellular tumor antigen p53 (Homo sapiens) (UniProt P04637); assay: TOX21_p53_BLA_p5_ratio: Tox21 HCT-116 p53 Agonism Beta-lactamase Assay, Ratio, Phase 5 (AID 2283599)
Outline: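 HCT-116 p53-bla cells (4000/well) plated 5 h, dosed with compound (217-fold DMSO dilution) for 16 h at 37 C; CCF4-AM substrate 2 h at room temperature. Activity is the 460/530 nm emission ratio (405 nm excitation), fitted in gain-of-signal direction versus DMSO.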

[14] = TOX21_p53_BLA_p5_viability: Viability Assessment in the Tox21 HCT-116 p53 Agonism Beta-lactamase Assay, Phase 5 (AID 2283600)
Outline: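 After the 460/530 nm beta-lactamase measurement, the wells received an ATP-detection luciferase reagent; signal was read 30 min later at RT. Compound treatment lasted 16 h on cells pre-incubated 5 h post-seeding.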

[15] = molecular target: Cellular tumor antigen p53 (Homo sapiens) (UniProt P04637); assay: TOX21_p53_BLA_p4_ratio: Tox21 HCT-116 p53 Agonism Beta-lactamase Assay, Ratio, Phase 4 (AID 2283601)
Outline: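 HCT-116 p53 beta-lactamase reporter cells (4000/well) preincubated 5 h, then compound (217-fold dilution of DMSO stock) for 16 h at 37C. CCF4-AM substrate added 2 h at room temperature; 460/530 nm emission ratio fitted upward versus DMSO.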

[16] = Tanguay_ZF_120hpf_MORT_legacy: (Legacy) Oregon State University Tanguay Lab 120 Hour Post-fertilization zebrafish Assay for Mortality (AID 2283633);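 on AC50: fitted as increase in binary mortality versus DMSO negative control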
Outline: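 Static waterborne exposure from 6 to 120 hpf at 28C of single dechorionated wild-type (5D) embryos per well, 0.64% DMSO final. Death recorded present/absent by brightfield at 24 and 120 hpf.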

[17] = Tanguay_ZF_120hpf_YSE_legacy: (Legacy) Oregon State University Tanguay Lab 120 Hour Post-fertilization zebrafish Assay for Yolk Sac Edema (AID 2283634)
Outline: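 Presence or absence of yolk sac edema was recorded at 120 hpf in surviving larvae. These were wild-type Tropical 5D embryos, chorion removed at 4 hpf, held in static exposure at 28C from 6 hpf with 0.64% DMSO vehicle.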

[18] = read-out: UDP glucuronosyltransferase (UGT1A1), UGT1A1 (gene 54658); assay: LTEA_HepaRG_UGT1A1: Life Technologies and Expression Analysis (LTEA) Assay for UDP glucuronosyltransferase (UGT1A1) using HepaRG (AID 2283538; active means hit-call score of the fitted dose curve at least 0.9, where 1 is the maximum; inactive means score below 0.9); settings: mRNA level, 48 h; actives raise or lower the signal
Outline: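 HepaRG cells, 0.5% DMSO vehicle, 48 h exposure in serum-free induction medium to 8-point half-log series topping at 100 uM, in duplicate. UGT1A1 mRNA by Fluidigm qRT-PCR, normalized to ACTB/GAPDH/POLR2A; bidirectional fit versus DMSO.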

Measured: AC50

CC[C@H](C)[C@H]1O[C@]2(C=C[C@@H]1C)C[C@@H]1C[C@@H](C/C=C(\C)[C@@H](O[C@H]3C[C@H](OC)[C@@H](O[C@H]4C[C@H](OC)[C@@H](O)[C@H](C)O4)[C@H](C)O3)[C@@H](C)/C=C/C=C3\CO[C@@H]4[C@H](O)C(C)=C[C@@H](C(=O)O1)[C@]34O)O2 (tested in a mixture with another compound)
active: [1] 55.3 µM | TIMP1, TIMP1 (gene 7076) 11.7 µM | [2] 51.4 µM | [4] 6.99 µM | [5] 18.6 µM | [7] 22.1 µM | [8] 9.13 µM and 43.5 µM | [9] 17.6 µM | [10] 15.9 µM | [11] 28.7 µM | [12] 6.67 µM and 35.5 µM | [13] 31.4 µM | [14] 7.91 µM and 42.1 µM | [16] 13.9 µM
inactive: [3] | [6] | [9] | [10] | [13] | [15] | [17]

COC(=O)c1ccccc1S(=O)(=O)NC(=O)N(C)c1nc(C)nc(OC)n1
inactive: [8] | [12] | [14] | [15]

CNC(=O)CSP(=S)(OC)OC
inactive: [1] | TIMP1, TIMP1 (gene 7076) | [2] | [3] | [18] | [5] | [6] | [7] | [17]

CCOC1Oc2ccc(OS(C)(=O)=O)cc2C1(C)C (stereo unspecified)
active: [3] 89.3 µM | [18] 11.8 µM | [5] 85.4 µM | [7] 83.8 µM
inactive: [1] | TIMP1, TIMP1 (gene 7076) | [2] | [6] | [16] | [17]

C[C@H]1[C@H](c2ccc(Cl)cc2)SC(=O)N1C(=O)NC1CCCCC1
active: [1] 50 µM | [3] 90.2 µM | [4] 82.3 µM | [18] 88.6 µM | [5] 78.8 µM
inactive: TIMP1, TIMP1 (gene 7076) | [2] | [6] | [7] | [8] | [9] | [10] | [11] | [13] | [14] | [16] | [17]
